Data as given in PubChem BioAssay (NCATS).
Results filed as inconclusive are left out. Entries that show only a call come without a potency. Calls of active or inactive are those of the source. Calls come from the whole dose curve; as a rule, active = well fitted curve in the direction sought with a large enough effect; inconclusive = small, poorly fitted or top-dose-only effect, or another doubt; inactive = no such curve, though single readings can be large; an effect the other way counts as inactive or inconclusive.

Tests used:
[1] = target: Cellular tumor antigen p53 (Homo sapiens) (UniProt P04637); assay: Primary qHTS for small molecule compounds that upregulate eGFP-tagged delta133p53alpha (in N-terminal) cells. (AID 2060322); details: NCI-H358 eGFP-delta133p53alpha fluorescence, 24 h; activation: active compounds read high; note: nearly all actives have a fitted effect of over 75% in size; note: potency is the fitted concentration of half-maximal effect; for activation: series mostly up to about 56 µM
Chain of Cellular tumor antigen p53 (Homo sapiens) (P04637 whole entry, looked up): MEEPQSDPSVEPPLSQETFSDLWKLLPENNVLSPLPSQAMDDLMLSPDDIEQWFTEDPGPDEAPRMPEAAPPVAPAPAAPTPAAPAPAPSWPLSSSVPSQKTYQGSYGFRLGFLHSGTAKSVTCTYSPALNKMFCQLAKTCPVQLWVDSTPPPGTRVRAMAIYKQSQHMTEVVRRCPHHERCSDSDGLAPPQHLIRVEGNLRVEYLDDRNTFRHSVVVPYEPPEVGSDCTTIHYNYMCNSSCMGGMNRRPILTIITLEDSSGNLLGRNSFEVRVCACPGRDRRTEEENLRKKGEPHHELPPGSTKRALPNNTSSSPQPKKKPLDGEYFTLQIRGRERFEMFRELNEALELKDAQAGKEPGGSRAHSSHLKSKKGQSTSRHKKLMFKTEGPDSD
In short: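 NCI-H358 cells pre-induced 24 h with 10 ng/ml doxycycline to express N-terminal eGFP-delta133p53alpha, then dosed 24 h at 37C without doxycycline; fixed, Hoechst-stained, GFP intensity by laser scanning cytometry, normalized to DMSO (0%) and 57.5 uM 5-azacytidine (100%).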

[2] = target: Aldehyde dehydrogenase, mitochondrial (Homo sapiens) (UniProt P05091); assay: qHTS for Inhibitors of the Aldehyde Dehydrogenase Family (ALDH2) Primary screen (AID 2061308); note: nearly all actives have a fitted effect of over 55% in size
[3] = target: Retinaldehyde dehydrogenase 3 (Homo sapiens) (UniProt P47895); assay: qHTS for Inhibitors of the Aldehyde Dehydrogenase Family (ALDH1A3) Primary screen (AID 2061315)

Structure (SMILES)	activation [1]	Potency [2]	Potency [3]	Potency [1]
C=C1C(=O)O[C@H](CCC)[C@H]1C(=O)O	-1.67% (inactive)	inactive	inactive	–
Cc1ccccc1N1CCN(S(=O)(=O)C[C@]23CC[C@H](C[C@@H]2NC(=O)[C@@H](N)CCS(C)(=O)=O)C3(C)C)CC1	3.67% (inactive)	inactive	inactive	–
CC1(C)S[C@@H]2[C@H](NC(=O)[C@H](N)c3ccc(O)cc3)C(=O)N2[C@H]1C(=O)O	-5% (inactive)	inactive	inactive	–
COC(=O)C1(O)C(OC(C)=O)CCC2C3(CC(c4ccoc4)OC3=O)C(C)=CCC21C(=O)OC (stereo unspecified)	9.82% (inactive)	inactive	inactive	–
C/C1=C\C[C@H](O[C@@H]2O[C@H](CO)[C@@H](O)[C@H](O)[C@H]2O)/C(C)=C/[C@H]2OC(=O)[C@H](C)[C@@H]2CC1	-8.04% (inactive)	inactive	inactive	–
COC1C(OC(=O)/C=C/C=C/C=C/C=C/C(=O)O)CCC2(CO2)C1C1(C)OC1CC=C(C)C (stereo unspecified)	10.7% (inactive)	inactive	inactive	–
O=C(Cc1ccccc1)OC[C@H]1O[C@H](O[C@H]2O[C@H](CO)[C@@H](O)[C@H](O)[C@H]2O)[C@H](O)[C@@H](O)[C@@H]1O	-3.05% (inactive)	inactive	inactive	–
Cn1c(=O)c2nc(/C=C/c3cccc(Cl)c3)n(C)c2n(C)c1=O	-2.33% (inactive)	inactive	inactive	–
C#CCOc1ccc2c(c1)c(-c1ccc(C(C)C)cc1)nc(=O)n2C(C)C	-0.893% (inactive)	inactive	inactive	–
CCCOc1ccc(-c2nc(OC)c3ccccc3n2)cc1	-5.67% (inactive)	inactive	inactive	–
C[C@@H](Oc1cc(-n2cnc3ccc(OC4CCN(C)CC4)cc32)sc1C(N)=O)c1ccccc1C(F)(F)F	–	inactive	inactive	4.78 µM (active)
COc1cc(C2Oc3c(OC)cc(CCCO)cc3C2CO)ccc1O[C@H]1O[C@H](C)[C@@H](O)[C@H](O)[C@@H]1O (stereo partly specified)	-13.7% (inactive)	inactive	inactive	–
O=C1CCC=CC1(O)C(=O)OCc1ccccc1O[C@@H]1O[C@H](CO)[C@@H](O)[C@H](O)[C@H]1O (stereo partly specified)	15.3% (inactive)	inactive	inactive	–
C[C@]1(CO)CCC[C@]2(C)C3=C(CCC12)COC3 (stereo partly specified)	-8.04% (inactive)	inactive	inactive	–
CC(C)CC(=O)OC[C@H]1O[C@@](COC(=O)CC(C)C)(O[C@H]2O[C@H](CO)[C@@H](O)[C@H](O)[C@H]2O)[C@@H](OC(=O)CC(C)C)[C@@H]1OC(=O)CC(C)C	-0.763% (inactive)	inactive	inactive	–
Cc1cc(NC(=O)c2cccc(NC(=O)/C=C/CN(C)C)c2)ccc1Nc1nccc(-c2cccnc2)n1	–	inactive	inactive	26.9 µM (active)
COc1ccc(C2(O)c3ccccc3NC(=O)C2O)cc1 (stereo unspecified)	-3.82% (inactive)	inactive	inactive	–
